Screening data (PubChem BioAssay)
The list is not random: actives were taken first. Their share in the collection is about 2.2%.
aSyn yeast inh: rescues yeast growth from alpha-synuclein toxicity | Yeast expressing alpha-synuclein, growth rescue, BacTiter-Glo, 24 h | Potency, µM (top dose mostly 46.1 µM), inactives show at the highest dose growth rescue (activation), actives largely listed as activators | 370,000 compounds, 0.14% hits | AID 652106; note: % of control where 0% means no effect; nearly all actives have a fitted effect of over 65% in size
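Galactose-induced alpha-syn yeast (OD600=0.02, raffinose-pregrown) + pinned cpd, 24 hr, 30 deg C; growth by BacTiter-Glo luminescence. Growth restoration scores as activation.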
Mito fusion act: blocks mitochondrial division or promotes mitochondrial fusion; S. cerevisiae fusion-defective mutant growth rescue, CellTiterGlo 48 h; Potency, µM (top dose mostly 46.1 µM), for the others: at the highest dose growth rescue (activation), usual class: activators; 320,000 compounds, 0.23% hits; AID 485298; note: % of control where 0% means no effect; nearly all actives have a fitted effect of over 45% in size
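Read-out: ATP-based luminescence (CellTiterGlo, 10 min ambient) reporting growth of fusion-defective ts yeast after 48 hours at 37C on glycerol/ethanol YPEG medium in the presence of compound.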
Abeta yeast res: restores growth of yeast expressing A-beta42 peptide; Potency, µM (highest dose often 46.1 µM), hits mostly activators; yeast expressing A-beta42, growth rescue, OD600, 48 h; response scale: 0% DMSO, 100% iron-clioquinol control; 410,000 compounds, 0.063% hits; note: nearly all actives have a fitted effect of over 55% in size
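Yeast growth medium received pinned compounds, then yeast cells expressing toxic A-beta were added; plates incubated at 30 C for 48 hr. Growth read as absorbance at 600 nm, normalized to DMSO and equimolar FeCl3 plus clioquinol controls.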
TDP-43 yeast inh: inhibitors of TDP-43 toxicity in yeast; Potency, µM (titrated, usually from 46.1 µM), for the others: at the highest dose growth rescue (activation), most hits filed as activators; TDP-43 expressing yeast growth rescue, BacTiter-Glo, 24 h; AID 652104; 410,000 compounds, 1.8% hits; note: % of control where 0% means no effect; nearly all actives have a fitted effect of over 50% in size
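Luminescence from BacTiter-Glo reports growth of TDP-43-expressing yeast after 24 hr at 30 deg C with compound. Cells were raffinose-pregrown to mid-log, then seeded in galactose medium at OD600=0.02.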
ERG Ets-DNA blk: blocks human ERG Ets domain binding to DNA; fluorescence polarization, His-ERG Ets domain / labelled DNA; Potency, µM (titrated, usually from 76.9 µM), without a hit: at the top dose FP activity, negative = inhibition, usual class: inhibitors; 370,000 compounds, 0.028% hits; AID 624246; active = well fitted inhibition curve with a large enough effect in the polarisation, with a control signal flat; inconclusive = small, poorly fitted or top-dose-only effect, or effect the other way, or a change in a side signal; inactive = no such curve, though single readings can be large or run the other way; the % refers to the polarisation;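 note: polarization taken with two DNA probes labelled with fluorescein and Texas red; % of control where 0% means no effect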
Target sequence (P11308 whole entry, looked up, the tested form may be a part): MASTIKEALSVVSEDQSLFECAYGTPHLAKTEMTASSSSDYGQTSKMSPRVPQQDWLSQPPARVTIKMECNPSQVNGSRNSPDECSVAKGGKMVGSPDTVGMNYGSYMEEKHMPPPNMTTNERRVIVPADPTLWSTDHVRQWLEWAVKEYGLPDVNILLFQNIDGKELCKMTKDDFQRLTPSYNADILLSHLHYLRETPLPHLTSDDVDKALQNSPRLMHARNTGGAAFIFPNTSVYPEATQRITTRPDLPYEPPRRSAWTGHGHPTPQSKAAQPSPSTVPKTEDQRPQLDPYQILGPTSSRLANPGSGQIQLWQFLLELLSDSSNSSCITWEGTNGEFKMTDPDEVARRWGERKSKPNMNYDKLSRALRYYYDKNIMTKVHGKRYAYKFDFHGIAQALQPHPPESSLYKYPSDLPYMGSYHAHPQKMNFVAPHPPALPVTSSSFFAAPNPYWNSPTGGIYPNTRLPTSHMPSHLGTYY
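His-tagged ERG Ets domain (1 uM in the protein solution; 300mM KCl, 50mM Tris-HCl, 1mM EDTA, 1mM DTT, pH 7.5) received compound, then a probe mix of 5 nM fluorescein-DNA and 100nM Texas-615-DNA. Fluorescence polarization was read for both dyes.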
FUS suppressor: suppressors of FUS proteinopathy in yeast. Potency, µM (titrated, usually from 76.6 µM), actives largely listed as activators. AID 1347120. 390,000 compounds, 0.24% hits. S. cerevisiae FUS-expressing, growth rescue, OD600, 24 h;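 note: plate controls were DMSO vehicle for no effect and reference control for full effect; nearly all actives have a fitted effect of over 55% in size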
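Restored growth of FUS-toxic S. cerevisiae, read as 600 nm absorbance after 24 h at 30C in galactose medium (starting OD 0.005). Controls CP55940 and DMSO.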
* = called active by the depositor; i = inactive; ? = inconclusive; · = no result given; ! = not active in a repeat. Unless noted, calls come from the whole dose curve; as a rule, active = well fitted curve in the direction sought with a large enough effect; inconclusive = small, poorly fitted or top-dose-only effect, or another doubt; inactive = no such curve, though single readings can be large; an effect the other way counts as inactive or inconclusive. Potency is the fitted concentration of half-maximal effect.

SMILES	aSyn yeast inh	Mito fusion act	Abeta yeast res	TDP-43 yeast inh	ERG Ets-DNA blk	FUS suppressor
COc1cc2cc(CNc3ccccc3)c(=O)n(CC(=O)Nc3cc(C)cc(C)c3)c2cc1OC	9.3%	·	i	-2.5%	0.1%	25.1µM*
c1ccc(CSc2nnc(-c3cccnc3)o2)cc1	0.0%	9.3%	i	14.1µM*	-8.9%	i
COc1cc(NC(=O)c2ccc(-c3nc(CSc4ccccc4)c(C)o3)cc2)cc(OC)c1	·	·	i	-7.2%	5.0%	?
Cc1ccc(CC(=O)NCc2nc(-c3cccc(C)c3)no2)cc1	·	·	i	17.8µM*	0.0%	i
Cc1cc(=O)n(CC=C(Cl)Cl)c2ccccc12	8.4%	2.4%	i	12.6µM*	-2.9%	?
O=S(=O)(Nc1cccc2c1CCCC2)c1cccc(C(F)(F)F)c1	?	-9.6%	?	25.1µM*	-6.4%	i
CCOC(=O)CSc1nc2sc(C)c(C)c2c(=O)n1N	0.9%	3.8%	i	-0.6%	·	·
O=C(NCc1ccccc1)c1nc2ccccc2s1	-18.7%	-2.3%	i	22.4µM*	-0.9%	i
Cc1ccc(NC(=S)N2CCC(c3ccc(C)cc3)C2)cc1 (centres undefined)	-12.3%	-1.9%	?	17.8µM*	-1.8%	i
COc1cc(OC)c(/C=C/c2nccc3ccccc23)c(OC)c1	-9.5%	·	·	·	·	·
Cc1ccccc1Nc1c(-c2ccccn2)nc2c(C)cccn12	-10.3%	-10.4%	11.2µM*	-9.5%	0.7%	i
COc1ccc(OC)c(NC(=O)c2cc(=O)c3c(C)cc(C)cc3o2)c1	·	·	i	33.9%	-2.1%	i
CCOC(=O)C1=C(Cc2ccc(C)cc2)C(=O)c2ccccc2C1=O	·	-1.6%	·	·	·	·
Cc1ccccc1CN(C)C(=O)COC(=O)c1ccc2[nH]c(C)c(C)c2c1	?	·	i	0.8%	2.0%	·
Cc1cc(C)cc(NC(=S)/N=C(\N)Nc2nc(C)c3ccccc3n2)c1	0.2%	24.8%	i	15.8µM*	·	·
Cc1ccc(NC(=O)C(Cc2ccccc2)n2cccc2)cc1 (centres undefined)	2.1%	10.2%	i	14.1%	-0.4%	i
Cc1cc(C)cc(NC2=CC(c3cccc(F)c3)N(c3cc(C)cc(C)c3)C2=O)c1 (centres undefined)	·	·	i	17.5%	0.0%	i
COc1cc(NC(=O)c2cnc(N)s2)cc(C(=O)Nc2cccc(C(F)(F)F)c2)c1	-9.3%	1.2%	i	?	14.7%	?
COc1cccc(/C=N/NC(=O)C(=O)Nc2ccccc2OC(F)(F)C(F)F)c1O	22.4µM*	6.5%	i	-1.7%	-4.3%	i
COc1ccc(C(=O)c2ccccc2)cc1Br	2.9%	1.2%	i	12.6µM*	9.3%	i
COc1ccc(C(=O)Sc2ccc(Cl)cc2)cc1OC	-6.8%	5.4%	i	4.4%	6.2%	i
Cc1ccc(C(=O)OC(C)C(=O)Nc2ccc(Cl)cn2)s1 (centres undefined)	-14.0%	-5.5%	i	14.1µM*	-1.8%	i
Cc1ccc(-c2nnc(N3CCN(C(=O)COc4cccc(C)c4)CC3)c3ccccc23)cc1	0.0%	12.6µM*	i	4.3%	-8.0%	i
O=C(O/N=C(\c1ccccc1)c1ccncc1)c1ccccc1F	?	-0.4%	i	?	-7.0%	i
COC(=O)C[C@@H]1CC[C@@H]2[C@@H](COc3ccc(NC(=O)Nc4ccccc4)cc3C(=O)N2C)O1	·	·	·	·	·	i
O=C(Nc1ccc2c(c1)CCC2)c1cnn2c1NC(=C1CC1)C=C2C(F)F	0.1%	·	·	·	·	·
O=C(Nc1ccc(F)c(F)c1)c1cc(S(=O)(=O)NC2CCCC2)ccc1F	·	·	i	1.7%	2.0%	i
